Data: PubChem BioAssay (Tox21)
“And” between values parts separate entries of the source, which are not always exact repeats. Equal values may be shown once. Inconclusive results are not listed. Some structures have more than one record in an assay (separate samples or runs), and their calls can disagree. The source made the active and inactive calls. Unless noted, the call rests on the fitted dose curve; in most records, active means well fitted curve in the direction sought with a large enough effect in the repeat runs; inconclusive means weak or mixed curves; inactive means no such curve, though single readings can be large; an effect the other way counts as inactive or inconclusive.

Columns and labels:
[1] = qHTS assay to identify small molecule agonists of the peroxisome proliferator-activated receptor delta (PPARd) signaling pathway - cell viability counter screen (AID 743211); further: nearly all actives have a fitted effect of over 55% in size
How it was run: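 Counter screen for cytotoxicity run in parallel with the PPARd reporter screen. Beta-lactamase reporter HEK293H cells exposed to compounds 17 h; ATP-based CellTiter-Glo luminescence quantified viability.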

[2] = qHTS assay to identify small molecule antagonists of the peroxisome proliferator-activated receptor delta (PPARd) signaling pathway - cell viability counter screen (AID 743213); further: nearly all actives have a fitted effect of over 50% in size; further: potency means the concentration at half of the fitted maximal effect
How it was run: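 PPARd-bla HEK293H cells (3000/well) got compound plus 300 nM L165041 agonist for 17 h at 37 C. Viability in the same wells came from CellTiter-Glo luminescence after 30 min at room temperature.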

[3] = molecular target: Vitamin D3 receptor (Homo sapiens) (UniProt P11473); experiment: qHTS assay to identify small molecule agonists of the vitamin D receptor (VDR) signaling pathway (AID 743222; calls by dose curve)
How it was run: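 VDR-bla cells, 2,000/well; 4 h preincubation 37C; cpd (DMSO) 16 h; LiveBLAzer B/G substrate 2 h RT; fluorescence intensity read.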

[4] = molecular target: Vitamin D3 receptor (Homo sapiens) (UniProt P11473); experiment: qHTS assay to identify small molecule antagonists of the vitamin D receptor (VDR) signaling pathway (AID 743223; active means well fitted inhibition curve with a large enough effect in the signal ratio in the repeat runs, not every such curve was filed as active; the % refers to the signal ratio)
How it was run: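 Cells carrying a VDR-driven beta-lactamase reporter (VDR-bla) were co-treated with compound and 3 nM final 1alpha,25-dihydroxyvitamin D3 for 16 h at 37C; reporter activity was measured as FRET substrate fluorescence after 2 h at room temperature.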

[5] = qHTS assay to identify small molecule agonists of the vitamin D receptor (VDR) signaling pathway - cell viability counter screen (AID 743224); further: nearly all actives have a fitted effect of over 50% in size; further: potency means the concentration at half of the fitted maximal effect
How it was run: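 Luminescence from CellTiter-Glo, read after 30 min at room temperature, reports viability of VDR-bla cells treated with compounds for 16 h at 37C in the wells used for the beta-lactamase FRET read.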

[6] = qHTS assay to identify small molecule antagonists of the vitamin D receptor (VDR) signaling pathway - cell viability counter screen (AID 743225); further: nearly all actives have a fitted effect of over 50% in size
How it was run: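 HEK293T VDR-bla; cpd + 1a,25-(OH)2D3 3 nM final, 16 h 37C/5% CO2; B/G FRET substrate 2 h RT; then CellTiter-Glo 30 min RT, luminescence.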

[7] = qHTS assay to identify small molecule agonists of the NFkB signaling pathway - cell viability counter screen (AID 1159515; calls by dose curve; further: nearly all actives have a fitted effect of over 55% in size; further: potency means the concentration at half of the fitted maximal effect)
How it was run: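 Luminescence from CellTiter-Glo (30 min, room temperature) gives viability, measured in the same wells as the beta-lactamase reporter read. Cells were NFkB-bla ME-180, 2,000 per well, treated 5 hr with compounds.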

[8] = qHTS assay to identify small molecule agonists of the endoplasmic reticulum stress response signaling pathway (AID 1159516; active means well fitted activation curve with a large enough effect in the signal ratio in the repeat runs, not every such curve was filed as active; the % refers to the signal ratio; further: potency means the concentration at half of the fitted maximal effect)
How it was run: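 Read-out is beta-lactamase cleavage of a FRET substrate (405 nm excitation; 460 and 530 nm emissions) in ESRE-bla HeLa cells after a 5 hr compound exposure at 37 C. Substrate incubation ran 2 hr at room temperature.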

[9] = qHTS assay to identify small molecule agonists of the endoplasmic reticulum stress response signaling pathway - cell viability counter screen (AID 1159517; calls by dose curve; further: nearly all actives have a fitted effect of over 50% in size; further: potency means the concentration at half of the fitted maximal effect)
How it was run: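 Luminescence readout: CellTiter-Glo, 30 min RT, same wells as the ESRE-bla reporter read. HeLa ESRE-bla, 1,500 cells/well, o/n 37 C; cpd 5 hr 37 C/5% CO2.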

[10] = qHTS assay to identify small molecule antagonists of the retinoid-related orphan receptor gamma (ROR-gamma) signaling pathway - cell viability counter screen (AID 1159520); further: nearly all actives have a fitted effect of over 50% in size
How it was run: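 Tet-on ROR gamma CHO cells (1,000/well) were plated 4 hr, given compounds in DMSO for 2 hr at 37 C, then induced with 1 uM final doxycycline for 16 hr. Viability was read as ATP by CellTiter-Glo luminescence after 30 min.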

[11] = molecular target: Nuclear receptor ROR-gamma (Homo sapiens) (UniProt P51449); experiment: qHTS assay to identify small molecule antagonists of the retinoid-related orphan receptor gamma (ROR-gamma) signaling pathway (AID 1159521; further: nearly all actives have a fitted effect of over 50% in size; further: potency means the concentration at half of the fitted maximal effect)
How it was run: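 Cells were plated, rested 4 h at 37 C, exposed to compounds for 2 h, then given 1 uM final doxycycline hyclate to induce RORγ expression. After 16 h, ONE-Glo luminescence from the ROR response element reporter was measured.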

[12] = qHTS assay to identify small molecule agonists of the AP-1 signaling pathway - cell viability counter screen (AID 1159525; calls by dose curve; further: nearly all actives have a fitted effect of over 55% in size; further: potency means the concentration at half of the fitted maximal effect)
How it was run: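 ME-180 AP-1-bla, 2500 cells/well, Opti-MEM + 0.5% dialyzed FBS; overnight 37 °C; cpd 15-pt titration, 5 h 37 °C; CellTiter-Glo 30 min RT; luminescence read; normalised to TOAB and DMSO controls.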

[13] = qHTS assay to identify small molecule agonists of the AP-1 signaling pathway (AID 1159526; calls by dose curve; further: potency means the concentration at half of the fitted maximal effect)
[14] = molecular target: Retinoic acid receptor RXR-alpha (Homo sapiens) (UniProt P19793); experiment: qHTS assay to identify small molecule agonists of the RXR signaling pathway (AID 1159527; calls by dose curve; further: nearly all actives have a fitted effect of over 35% in size; further: potency means the concentration at half of the fitted maximal effect)
How it was run: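 Cells plated at 2,000/well, rested 5 hr at 37 C, pin-dosed with DMSO compound solutions, incubated 16 hr, then loaded with B/G FRET substrate for 2 hr at RT before dual-emission fluorescence reading.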

[15] = molecular target: Peroxisome proliferator-activated receptor delta (Homo sapiens) (UniProt Q03181); experiment: qHTS assay to identify small molecule agonists of the peroxisome proliferator-activated receptor delta (PPARd) signaling pathway (AID 743212; calls by dose curve)
How it was run: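 GeneBLAzer PPARd UAS-bla HEK293H cells (beta-lactamase reporter under UAS control), plated and rested 5 h at 37 C, then exposed to compounds in DMSO at 37 C; LiveBLAzer B/G FRET substrate added, 2 h room temperature, fluorescence read.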

[16] = molecular target: Peroxisome proliferator-activated receptor delta (Homo sapiens) (UniProt Q03181); experiment: qHTS assay to identify small molecule antagonists of the peroxisome proliferator-activated receptor delta (PPARd) signaling pathway (AID 743215; active means well fitted inhibition curve with a large enough effect in the signal ratio in the repeat runs, not every such curve was filed as active; the % refers to the signal ratio;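 further: cells stimulated with agonist L165041 at 300 nM final during compound exposure; series mostly up to about 62 µM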)
How it was run: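 Read-out is beta-lactamase FRET fluorescence, measured 2 h after substrate addition at room temperature. Beforehand, UAS-bla HEK293H cells carrying the PPARd reporter were exposed to compounds with L165041 at 300 nM final for 17 h at 37 C.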

[17] = qHTS assay to identify small molecule antagonists of the farnesoid-X-receptor (FXR) signaling pathway - cell viability counter screen (AID 743221; active means well fitted cell-killing curve with a large enough effect in the repeat runs, not every such curve was filed as active; further: nearly all actives have a fitted effect of over 50% in size; further: potency means the concentration at half of the fitted maximal effect)
How it was run: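 Multiplexed counter screen: viability of FXR-bla HEK 293T cells under agonist stimulation by chenodeoxycholic acid (50 uM, final) and test compound for 16 h at 37 C, measured by CellTiter-Glo luminescence in the reporter wells.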

[18] = molecular target: Bile acid receptor (Homo sapiens) (UniProt Q96RI1); experiment: qHTS assay to identify small molecule antagonists of the farnesoid-X-receptor (FXR) signaling pathway (AID 743217; active means well fitted inhibition curve with a large enough effect in the signal ratio in the repeat runs, not every such curve was filed as active; the % refers to the signal ratio)
How it was run: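 HEK 293T FXR-UAS-bla, 5000 cells/well; compound + CDCA 50 uM final; 16 h, 37 °C; B/G FRET substrate 2 h RT; fluorescence.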

[19] = qHTS assay to identify small molecule agonists of the farnesoid-X-receptor (FXR) signaling pathway - cell viability counter screen (AID 743218); further: nearly all actives have a fitted effect of over 45% in size
How it was run: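 HEK 293T FXR-bla cells; 5 h pre-incubation, 16 h compound exposure at 37 C; LiveBLAzer substrate 2 h RT, then CellTiter-Glo 30 min RT, luminescence.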

[20] = molecular target: Bile acid receptor (Homo sapiens) (UniProt Q96RI1); experiment: qHTS assay to identify small molecule agonists of the farnesoid-X-receptor (FXR) signaling pathway (AID 743220; active means well fitted activation curve with a large enough effect in the signal ratio in the repeat runs, not every such curve was filed as active; the % refers to the signal ratio)
How it was run: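 Beta-lactamase reporter under UAS control in GeneBLAzer FXR HEK 293T cells (5000/well) measured with LiveBLAzer FRET substrate after 2 h at room temperature. Compound exposure lasted 16 h at 37C.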

Measured: Potency

Peroxisome proliferator-activated receptor delta (Homo sapiens), sequence (Q03181 whole entry, looked up): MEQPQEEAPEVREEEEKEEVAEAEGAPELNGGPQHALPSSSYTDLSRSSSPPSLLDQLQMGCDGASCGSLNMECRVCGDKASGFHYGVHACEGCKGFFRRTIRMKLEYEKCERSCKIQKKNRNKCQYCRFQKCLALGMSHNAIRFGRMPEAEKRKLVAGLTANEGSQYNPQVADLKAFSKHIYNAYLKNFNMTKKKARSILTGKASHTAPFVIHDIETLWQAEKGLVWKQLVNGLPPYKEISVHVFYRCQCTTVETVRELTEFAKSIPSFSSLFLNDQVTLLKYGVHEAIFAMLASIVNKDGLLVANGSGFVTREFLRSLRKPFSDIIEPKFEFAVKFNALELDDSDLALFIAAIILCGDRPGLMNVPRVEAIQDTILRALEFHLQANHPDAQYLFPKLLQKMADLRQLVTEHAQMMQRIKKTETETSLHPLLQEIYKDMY
Vitamin D3 receptor (Homo sapiens), sequence (P11473 whole entry, looked up): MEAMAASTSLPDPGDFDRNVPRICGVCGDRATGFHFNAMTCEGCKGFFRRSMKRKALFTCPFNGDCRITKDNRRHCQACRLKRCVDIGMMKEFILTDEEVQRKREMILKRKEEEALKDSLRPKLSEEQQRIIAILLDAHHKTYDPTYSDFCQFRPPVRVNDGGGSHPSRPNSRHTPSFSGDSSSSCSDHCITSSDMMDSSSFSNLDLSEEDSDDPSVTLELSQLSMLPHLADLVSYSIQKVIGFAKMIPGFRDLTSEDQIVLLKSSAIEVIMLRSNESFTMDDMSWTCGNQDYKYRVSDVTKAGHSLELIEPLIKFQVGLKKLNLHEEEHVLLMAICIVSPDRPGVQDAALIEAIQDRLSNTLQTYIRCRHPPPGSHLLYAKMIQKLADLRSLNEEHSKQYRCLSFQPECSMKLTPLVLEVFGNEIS
Retinoic acid receptor RXR-alpha (Homo sapiens), sequence (P19793 whole entry, looked up): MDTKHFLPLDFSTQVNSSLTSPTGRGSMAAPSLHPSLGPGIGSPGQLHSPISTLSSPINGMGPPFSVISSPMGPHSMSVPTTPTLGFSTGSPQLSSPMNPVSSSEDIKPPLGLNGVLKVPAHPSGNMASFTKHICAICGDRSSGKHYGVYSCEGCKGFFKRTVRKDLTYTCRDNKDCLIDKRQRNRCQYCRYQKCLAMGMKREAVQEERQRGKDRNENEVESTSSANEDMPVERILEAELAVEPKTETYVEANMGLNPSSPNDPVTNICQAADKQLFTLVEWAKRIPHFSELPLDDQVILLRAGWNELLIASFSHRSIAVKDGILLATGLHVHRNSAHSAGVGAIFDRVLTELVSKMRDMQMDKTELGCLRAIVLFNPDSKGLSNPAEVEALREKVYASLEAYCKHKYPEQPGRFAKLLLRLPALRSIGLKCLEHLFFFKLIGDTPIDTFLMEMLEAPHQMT
Bile acid receptor (Homo sapiens), sequence (Q96RI1 whole entry, looked up): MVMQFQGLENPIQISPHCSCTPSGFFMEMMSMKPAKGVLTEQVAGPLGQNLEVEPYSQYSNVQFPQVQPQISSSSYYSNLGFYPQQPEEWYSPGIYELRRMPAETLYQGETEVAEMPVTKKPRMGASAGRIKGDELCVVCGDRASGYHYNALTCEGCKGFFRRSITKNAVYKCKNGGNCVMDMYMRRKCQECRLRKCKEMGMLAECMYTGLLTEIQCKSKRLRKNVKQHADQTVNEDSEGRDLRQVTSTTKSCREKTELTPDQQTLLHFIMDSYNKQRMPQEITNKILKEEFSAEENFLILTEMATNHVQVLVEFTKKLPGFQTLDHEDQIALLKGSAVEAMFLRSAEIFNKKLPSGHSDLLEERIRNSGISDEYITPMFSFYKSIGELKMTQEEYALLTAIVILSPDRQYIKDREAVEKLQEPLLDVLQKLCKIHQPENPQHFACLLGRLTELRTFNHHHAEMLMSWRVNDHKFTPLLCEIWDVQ

CN1CCOCC1
not listed: [15] | [16] | [17] | [18] | [19] | [20]
inactive: all other assays above

C[C@]12CC[C@@H]3c4ccc(O)cc4CC[C@H]3[C@@H]1CC[C@@H]2O
active: [11] 27.3 µM
not listed: [14] | [18] | [19] | [20]
inactive: all other assays above

C[C@]12C=CC(=O)C=C1CC[C@H]1[C@@H]3C[C@@H](O)[C@](O)(C(=O)CO)[C@@]3(C)C[C@H](O)[C@@]12F
not listed: [14] | [18] | [19] | [20]
inactive: all other assays above

COc1cc([C@H]2Oc3cc([C@H]4Oc5cc(O)cc(O)c5C(=O)[C@@H]4O)ccc3O[C@@H]2CO)ccc1O
not listed: [3] | [4] | [14] | [15] | [16] | [17]
inactive: all other assays above

CC(=O)Nc1ccc2c(c1)Cc1cc(NC(C)=O)ccc1-2
not listed: [14] | [18] | [20]
inactive: all other assays above

C=CCOC(=O)C(=C)C
not listed: [18] | [19] | [20]
inactive: all other assays above

CC(=O)[C@H]1CC[C@H]2[C@@H]3CC=C4C[C@@H](O)CC[C@]4(C)[C@H]3CC[C@]12C
active: [11] 13.7 µM
not listed: [14] | [17] | [19]
inactive: all other assays above

c1ccc2c(c1)ccc1cc3c(ccc4ccccc43)cc12
active: [8] 7.67 µM
not listed: [3] | [4] | [14]
inactive: all other assays above

O=C1OC2(c3ccccc31)c1cc(I)c(O)c(I)c1Oc1c2cc(I)c(O)c1I
inactive and 33.4 µM (active): [2]
inactive and 26.5 µM (active): [5]
inactive and 29.8 µM (active): [13]
48.7 µM (active) and inactive: [11]
not listed: [3] | [18] | [19] | [20]
inactive: all other assays above

C=C[C@@]1(C)CC(=O)[C@]2(O)[C@@]3(C)[C@@H](O)CCC(C)(C)[C@@H]3[C@H](O)[C@H](OC(C)=O)[C@@]2(C)O1
active: [2] 9.77 µM | [17] 1.74 µM | [7] 24.5 µM and 21.3 µM | [9] 21.9 µM and 21.3 µM | [11] 54.5 µM | [12] 21.9 µM and 21.3 µM | [14] 12.3 µM
inactive: [15] | [3] | [5] | [8] | [10] | [13]

O=S1(=O)CCCO1
not listed: [16] | [17] | [18] | [20]
inactive: all other assays above

Nc1cc([N+](=O)[O-])ccc1C(=O)O
not listed: [17] | [18] | [20]
inactive: all other assays above

COc1ccc2nc(N)sc2c1
not listed: [14] | [15] | [16] | [18] | [20]
inactive: all other assays above

C=C[Si](OCCOC)(OCCOC)OCCOC
not listed: [11] | [17]
inactive: all other assays above

Cc1ccc([N+](=O)[O-])c(C)c1
12.3 µM (active) and inactive: [12]
2.43 µM (active) and inactive: [11]
not listed: [14]
inactive: all other assays above

ClC/C=C/CCl
not listed: [11] | [18] | [20]
inactive: all other assays above
